Source: PubChem BioAssay (Tox21)
Records with an inconclusive call do not appear. Activity calls are given as the source filed them. Unless noted, calls come from the whole dose curve.

Tests used:
[1] = Nuclear factor erythroid 2-related factor 2/antioxidant responsive element (Nrf2/ARE) small molecule agonists: qHTS cell viability counter screen in human keratinocytes (AID 1919968; active = well fitted curve in the direction sought with a large enough effect in the repeat runs; an effect the other way counts as inactive or inconclusive; note: nearly all actives have a fitted effect of over 55% in size; note: potency is the fitted concentration of half-maximal effect)
Procedure, shortened: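 In human HaCaT keratinocytes stably expressing an ARE-driven luciferase, compound exposure lasted 23 h at 37 C under 5% CO2. Viable cells are quantified with a protease-based fluorogenic reagent (CellTiter-Fluor) read 1 h after addition.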

[2] = target: Gonadotropin-releasing hormone receptor (Homo sapiens) (UniProt P30968); assay: Human gonadotropin-releasing hormone receptor (GnRHR) small molecule agonists, calcium flux assay in GnRHR-HEK293 cells (AID 1920063); note: nearly all actives have a fitted effect of over 35% in size
Procedure, shortened: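 Intracellular calcium rise is the read-out: engineered human GnRHR HEK293 cells, dye-loaded, are exposed to DMSO-dissolved compounds and fluorescence at Ex/Em 480/540 is tracked for 3 min.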

[3] = target: KiSS-1 receptor (Homo sapiens) (UniProt Q969F8); assay: Human kisspeptin (KISS1R) small molecule agonists, calcium flux assay in KISS1R-HEK293 cells (AID 1920064; active = well fitted curve in the direction sought with a large enough effect in the repeat runs; an effect the other way counts as inactive or inconclusive)
Procedure, shortened: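 Concentration-response testing used 15 concentrations in triplicate on human KISS1R-expressing HEK293 cells. Calcium-dependent fluorescence (Ex/Em 480/540) was followed kinetically for 3 min after compound transfer.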

[4] = G protein-coupled receptor (GPCR) small molecule agonists, calcium flux assay: HEK293 wild type cell line counter screen (AID 1920065)
Procedure, shortened: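 Fluorescence intensity signals activation. After overnight (18 h) culture and a 1 h calcium dye load at 37 C, compounds are added by pin tool and the plate read at 480/540 nm for 3 min in 1 s steps.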

[5] = p53 small molecule agonists, cell-based qHTS assay with human liver microsomes (AID 1963577);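 note: p53 response element beta-lactamase reporter cells with liver microsomes plus NADPH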
Procedure, shortened: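 16 h, 37 C exposure of p53RE-bla cells to compounds with human liver microsomes and NADPH (0.5 mg/mL final each); detection via LiveBLAzer mixture, 2 h dark at room temperature.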

[6] = p53 small molecule agonists, cell-based qHTS assay with rat liver microsomes (AID 1963578)
Procedure, shortened: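 With rat liver microsomes and NADPH present (0.5 mg/mL final each), p53RE-bla cells are treated with compound for 16 h at 37 C. LiveBLAzer detection mixture is then applied for 2 h at room temperature in the dark.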

[7] = p53 small molecule agonists, cell-based qHTS assay with human liver microsomes: qHTS cell viability counter screen (AID 1963579); note: nearly all actives have a fitted effect of over 45% in size; note: potency is the fitted concentration of half-maximal effect
Procedure, shortened: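 In this multiplexed counter screen, the reporter plates were subsequently treated with CellTiter-Glo so that cell viability, reflected by luminescence, could be recorded for p53RE-bla cells dosed 16 h with compounds under microsomal activation (HLM and NADPH).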

[8] = p53 small molecule agonists, cell-based qHTS assay: qHTS cell viability counter screen (AID 1963581); note: nearly all actives have a fitted effect of over 45% in size; note: potency is the fitted concentration of half-maximal effect
Procedure, shortened: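 Luminescence from CellTiter-Glo, reflecting ATP content, serves as the cytotoxicity measure; it is taken after the 2 h reporter substrate step in HCT-116 p53RE-bla cells dosed for 16 h at 37 C.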

[9] = target: Muscarinic acetylcholine receptor M1 (Homo sapiens) (UniProt P11229); assay: Cholinergic receptor muscarinic 1 (CHRM1) small molecule antagonists, cell-based qHTS assay (AID 1963588); note: nearly all actives have a fitted effect of over 40% in size
Procedure, shortened: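 Compounds were tested at 15 concentrations in three independent runs. Dye-loaded CHRM1-CHO cells were exposed 5 min at room temperature before stimulation by acetylcholine added at 50nM. Intracellular calcium was read kinetically on FDSS for 3 min.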

[10] = target: Muscarinic acetylcholine receptor M1 (Homo sapiens) (UniProt P11229); assay: Cholinergic receptor muscarinic 1 (CHRM1) small molecule agonists, cell-based qHTS assay (AID 1963589); note: nearly all actives have a fitted effect of over 35% in size
Procedure, shortened: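 Fluorescent calcium dye reports M1 activation in stably transfected CHO cells. Compounds, 15 concentrations, added after 1 h dye loading at 37 C; kinetic reading at 1 sec intervals.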

[11] = target: Beta-2 adrenergic receptor (Homo sapiens) (UniProt P07550); assay: Adrenergic beta2 receptor (ADRB2) small molecule antagonists, cell-based qHTS assay (AID 1963592); note: series mostly up to about 92 µM; nearly all actives have a fitted effect of over 50% in size
Procedure, shortened: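 Assay format: CHO-ADRB2 cells, 18-20hr seeding at 37C/5% CO2, then compound plus 1nM isoproterenol agonist mix for 0.5hr RT. Homogeneous time-resolved fluorescence cAMP detection after 1hr, expressed as 665/615 nm ratio.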

[12] = target: Beta-2 adrenergic receptor (Homo sapiens) (UniProt P07550); assay: Adrenergic beta2 receptor (ADRB2) small molecule agonists, cell-based qHTS assay (AID 1963593);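 note: CHO cells stably overexpressing human ADRB2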
Procedure, shortened: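 CHO cells stably over-expressing ADRB2 were plated overnight at 37C, then dosed with compounds plus a stimulation mix containing 100uM IBMX and 25uM Ro-20-1724 for 0.5hr at room temperature. cAMP was measured by HTRF competition, 1hr.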

[13] = target: D(2) dopamine receptor (Homo sapiens) (UniProt P14416); assay: Dopamine D2 receptor (DRD2) small molecule agonists, cell-based qHTS assay (AID 1963594); note: nearly all actives have a fitted effect of over 35% in size
Procedure, shortened: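 cAMP accumulation in DRD2-HEK293 cells measured by HTRF after 1 h detection; compounds added 10 min before NKH477 (200nM […]) forskolin-analogue stimulation, 30 min at room temperature, with Ro20-1724 present at 0.1 mM final.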

[14] = target: 5-hydroxytryptamine receptor 2A (Homo sapiens) (UniProt P28223); assay: 5-hydroxytryptamine receptor 2A (HTR2A) small molecule antagonists, cell-based qHTS assay (AID 1963586); note: nearly all actives have a fitted effect of over 45% in size; note: potency is the fitted concentration of half-maximal effect
Procedure, shortened: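 CHO cells stably expressing human HTR2A were plated for 18 h at 37 C, then loaded with calcium dye for 1 h. Compounds were preincubated 5 min at room temperature before DOI (4 nM solution) was added. Kinetic fluorescence was read for 3 min.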

[15] = target: 5-hydroxytryptamine receptor 2A (Homo sapiens) (UniProt P28223); assay: 5-hydroxytryptamine receptor 2A (HTR2A) small molecule agonists, cell-based qHTS assay (AID 1963587); note: nearly all actives have a fitted effect of over 30% in size
Procedure, shortened: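 Kinetic calcium-flux fluorescence (2 min, 1 sec intervals) after compound addition in agonist mode. HTR2A-CHO cells were cultured 18 h, then dye-loaded 1 h at 37 C.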

[16] = target: D(2) dopamine receptor (Homo sapiens) (UniProt P14416); assay: Dopamine D2 receptor (DRD2) small molecule antagonists, cell-based qHTS assay (AID 1963595; active = well fitted inhibition curve with a large enough effect in the signal ratio in the repeat runs, with a control signal flat; the % refers to the signal ratio)
Procedure, shortened: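 DRD2-HEK293; 0.1 mM Ro20-1724; cpd 10 min RT; NKH477 200 nM + quinpirole 12 nM, 30 min RT; HTRF cAMP (cAMP-d2/anti-cAMP cryptate), 665/620 nm ratio after 1 h.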

[17] = cAMP Responsive Elements (CRE) small molecule agonists, cell-based qHTS assay (AID 1963590)
Procedure, shortened: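 Compound exposure lasted 3 h at 37 C/5% CO2 in CRE-bla HEK 293T cells grown in assay medium with 10% dialyzed FBS and 25 mM HEPES. Reporter signal came from LiveBLAzer B/G FRET substrate, 2 h, room temperature.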

[18] = cAMP Responsive Elements (CRE) small molecule antagonists, cell-based qHTS assay (AID 1963591; active = well fitted inhibition curve with a large enough effect in the signal ratio in the repeat runs, not every such curve was filed as active; the % refers to the signal ratio)
Procedure, shortened: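 Stimulation used NKH477 at a final 0.25 uM for 3 h in compound-treated CRE-bla HEK293T cells, seeded 18 h beforehand. Reporter activity was measured with LiveBLAzer B/G FRET substrate after 2 h at room temperature.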

[19] = p53 small molecule agonists, cell-based qHTS assay with rat liver microsomes: qHTS cell viability counter screen (AID 1963580); note: nearly all actives have a fitted effect of over 45% in size
Procedure, shortened: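 Cytotoxicity counter screen: intracellular ATP read by CellTiter-Glo luminescence in the p53 reporter wells. HCT-116 p53RE-bla cells were treated for 16 h at 37 C alongside rat liver microsomes and NADPH, each 0.5 mg/mL final.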

[20] = p53 small molecule agonists, cell-based qHTS assay (AID 1963582; active = well fitted activation curve with a large enough effect in the signal ratio in the repeat runs, not every such curve was filed as active; the % refers to the signal ratio)
Procedure, shortened: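 After plating, p53RE-bla cells sat 5 h in the incubator; compounds or DMSO vehicle were pinned in; a 16 h incubation at 37 C followed; FRET substrate was added and, 2 h later at RT, fluorescence was measured.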

Measured: Potency

Sequence of Muscarinic acetylcholine receptor M1 (Homo sapiens) (P11229 whole entry, looked up): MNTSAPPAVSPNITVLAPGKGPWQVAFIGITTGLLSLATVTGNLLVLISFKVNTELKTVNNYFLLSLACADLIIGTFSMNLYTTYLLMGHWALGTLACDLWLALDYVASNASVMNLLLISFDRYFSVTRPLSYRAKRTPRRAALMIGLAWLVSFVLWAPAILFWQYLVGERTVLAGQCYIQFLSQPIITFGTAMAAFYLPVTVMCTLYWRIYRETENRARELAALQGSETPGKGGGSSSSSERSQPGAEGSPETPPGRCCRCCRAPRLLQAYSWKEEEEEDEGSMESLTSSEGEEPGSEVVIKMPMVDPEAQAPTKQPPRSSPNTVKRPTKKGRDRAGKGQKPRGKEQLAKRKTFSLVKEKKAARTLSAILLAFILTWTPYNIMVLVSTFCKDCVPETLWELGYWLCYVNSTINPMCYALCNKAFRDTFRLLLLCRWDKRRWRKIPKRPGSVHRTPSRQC
Sequence of 5-hydroxytryptamine receptor 2A (Homo sapiens) (P28223 whole entry, looked up): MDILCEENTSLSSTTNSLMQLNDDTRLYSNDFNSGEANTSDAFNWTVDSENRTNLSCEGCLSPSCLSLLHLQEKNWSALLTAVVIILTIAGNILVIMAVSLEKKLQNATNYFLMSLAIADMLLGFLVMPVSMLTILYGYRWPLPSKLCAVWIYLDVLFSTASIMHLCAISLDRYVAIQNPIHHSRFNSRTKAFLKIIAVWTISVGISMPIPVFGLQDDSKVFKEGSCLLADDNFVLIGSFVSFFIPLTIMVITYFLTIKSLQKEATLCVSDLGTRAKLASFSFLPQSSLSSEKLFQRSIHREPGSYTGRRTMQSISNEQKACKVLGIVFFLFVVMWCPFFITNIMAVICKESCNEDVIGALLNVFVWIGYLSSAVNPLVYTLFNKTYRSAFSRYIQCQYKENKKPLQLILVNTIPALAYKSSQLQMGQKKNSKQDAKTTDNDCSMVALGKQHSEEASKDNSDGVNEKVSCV
Sequence of Beta-2 adrenergic receptor (Homo sapiens) (P07550 whole entry, looked up): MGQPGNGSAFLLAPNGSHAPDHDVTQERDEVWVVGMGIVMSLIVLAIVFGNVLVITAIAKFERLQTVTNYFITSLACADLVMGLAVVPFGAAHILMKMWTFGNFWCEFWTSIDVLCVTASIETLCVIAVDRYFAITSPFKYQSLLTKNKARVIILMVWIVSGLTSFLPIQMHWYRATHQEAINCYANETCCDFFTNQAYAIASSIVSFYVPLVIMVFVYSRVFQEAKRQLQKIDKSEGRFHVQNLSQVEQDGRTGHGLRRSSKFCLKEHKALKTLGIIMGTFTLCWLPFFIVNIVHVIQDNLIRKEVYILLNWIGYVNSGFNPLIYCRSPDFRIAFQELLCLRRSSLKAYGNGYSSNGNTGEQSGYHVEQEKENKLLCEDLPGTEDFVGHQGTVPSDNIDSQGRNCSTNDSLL
Sequence of D(2) dopamine receptor (Homo sapiens) (P14416 whole entry, looked up): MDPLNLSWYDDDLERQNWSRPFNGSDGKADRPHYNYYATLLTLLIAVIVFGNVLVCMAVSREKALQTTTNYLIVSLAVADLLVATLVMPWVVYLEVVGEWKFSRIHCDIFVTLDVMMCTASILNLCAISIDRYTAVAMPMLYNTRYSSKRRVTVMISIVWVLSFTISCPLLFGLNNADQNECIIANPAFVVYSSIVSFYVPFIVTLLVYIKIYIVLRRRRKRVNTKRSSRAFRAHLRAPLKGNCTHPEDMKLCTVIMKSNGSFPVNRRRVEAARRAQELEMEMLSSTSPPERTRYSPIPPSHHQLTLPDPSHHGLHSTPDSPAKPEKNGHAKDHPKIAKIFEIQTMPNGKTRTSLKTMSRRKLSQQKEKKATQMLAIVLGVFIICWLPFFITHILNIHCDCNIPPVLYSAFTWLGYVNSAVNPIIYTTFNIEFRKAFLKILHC
Sequence of Gonadotropin-releasing hormone receptor (Homo sapiens) (P30968 whole entry, looked up): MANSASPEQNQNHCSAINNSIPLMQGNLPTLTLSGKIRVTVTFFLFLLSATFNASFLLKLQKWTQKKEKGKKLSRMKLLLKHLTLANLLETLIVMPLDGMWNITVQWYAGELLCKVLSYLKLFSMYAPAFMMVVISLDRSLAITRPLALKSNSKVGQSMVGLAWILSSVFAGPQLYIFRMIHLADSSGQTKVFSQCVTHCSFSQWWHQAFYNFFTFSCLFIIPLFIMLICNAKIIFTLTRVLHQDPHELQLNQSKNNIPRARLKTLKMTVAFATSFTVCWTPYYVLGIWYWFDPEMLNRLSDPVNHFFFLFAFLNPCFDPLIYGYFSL
Sequence of KiSS-1 receptor (Homo sapiens) (Q969F8 whole entry, looked up): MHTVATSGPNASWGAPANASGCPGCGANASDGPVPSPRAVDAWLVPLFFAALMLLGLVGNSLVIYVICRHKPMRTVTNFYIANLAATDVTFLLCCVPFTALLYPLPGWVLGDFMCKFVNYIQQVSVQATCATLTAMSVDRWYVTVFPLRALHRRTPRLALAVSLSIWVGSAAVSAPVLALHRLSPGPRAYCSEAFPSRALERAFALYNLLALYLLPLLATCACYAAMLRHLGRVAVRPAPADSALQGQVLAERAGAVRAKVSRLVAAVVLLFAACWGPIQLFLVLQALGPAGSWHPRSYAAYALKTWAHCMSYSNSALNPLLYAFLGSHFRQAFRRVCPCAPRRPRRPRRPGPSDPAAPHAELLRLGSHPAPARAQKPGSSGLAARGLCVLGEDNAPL

Oc1ccc(C2(c3ccc(O)cc3)CC3CC2C2CCCC32)cc1 (stereo not drawn)
active: [1] 29.4 µM | [7] 17.5 µM | [8] 34.9 µM
not listed: [14] | [15] | [16] | [17] | [18] | [19] | [20]
inactive: all other assays above

c1cc(C(c2ccc(OCC3CO3)cc2)c2ccc(OCC3CO3)cc2)ccc1OCC1CO1 (stereo not drawn)
active: [1] 27.3 µM
not listed: [10] | [11] | [12] | [17] | [18] | [19] | [20]
inactive: all other assays above

C/C=C/C=C/CO
not listed: [12] | [13] | [19] | [20]
inactive: all other assays above

CC(C)CCOC(=O)/C=C/c1ccccc1
not listed: [6]
inactive: all other assays above

CC(C)C=O
not listed: [6]
inactive: all other assays above

NCCN1CCOCC1
not listed: [7] | [8] | [9] | [12]
inactive: all other assays above

CC(CC=O)c1ccccc1 (stereo not drawn)
not listed: [7] | [9] | [11]
inactive: all other assays above

COC(=O)CCCCCCCC(=O)OC
not listed: [7] | [19]
inactive: all other assays above

O=C(O)C(=O)Cc1ccccc1
not listed: [7] | [15]
inactive: all other assays above

CCOc1ccc(NC(C)=O)cc1N
not listed: [7] | [12] | [14]
inactive: all other assays above

c1ccc2occc2c1
active: [14] 0.375 µM
not listed: [7] | [8] | [10] | [11] | [12] | [13] | [19] | [20]
inactive: all other assays above

CC(C)COC(=O)/C=C/c1ccccc1
not listed: [15] | [18] | [19]
inactive: all other assays above

O=C(Nc1ccc2c(c1)Cc1ccccc1-2)C(F)(F)F
not listed: [7] | [10] | [12] | [20]
inactive: all other assays above

C1CCOC1
not listed: [6] | [12]
inactive: all other assays above

CC1CN(c2ccccc2)NC1=O (stereo not drawn)
not listed: [6] | [16]
inactive: all other assays above

O=C(/C=C/c1ccccc1)OCCc1ccccc1
not listed: [12] | [16] | [19] | [20]
inactive: all other assays above
